# Reference: PubChem BioAssay
# Several values for one entry are separate records, joined by “and”; a condition that tells them apart may be missing. Identical values can stand only once. Activity calls are given as the source filed them.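 The calls were made as follows, unless noted: active = normalized viability below 100% at a tested concentration; inactive = the rest.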
# What was measured:
# [1] = biological target: 6-phosphogluconate dehydrogenase, decarboxylating (Homo sapiens) (UniProt P52209); assay: 6PGD enzyme inhibitors, primary screen, biochemical, human, recombinant enzyme, NADPH absorbance (AID 1159550;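 active = at least 20% inhibition of 6-phosphogluconate dehydrogenase activity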); settings: recombinant 6PGD, NADPH absorbance 341 nm; at 10 µM; stronger effect = higher value
# [2] = Cy5 fluorescence interference with SSB-bound oligo, artefact control for HCV NS3 helicase inhibitor project, biochemical, NIH Clinical Collection, E. coli SSB (AID 743268; call rule not given here)
# [3] = tested on: Hepatitis C virus NS3 helicase; assay: HCV NS3 helicase inhibitors, primary screen, biochemical, fluorescence polarization, NIH Clinical Collection (AID 743270; call rule not given here); settings: NS3 helicase binding to Cy5-dT15 DNA, stronger effect = higher value, concentration not given here
# [4] = biological target: Single-stranded DNA-binding protein (Escherichia coli (strain K12)) (UniProt P0AGE0); assay: E. coli SSB displacement from DNA, counter-screen for HCV NS3 helicase inhibitor project, biochemical, fluorescence polarization, NIH Clinical Collection (AID 743271; in the data active = inhibition above about 28%); settings: stronger effect = higher value, concentration not given here
# [5] = fluorescence interference in NS3h assay format, artefact control for HCV NS3 helicase inhibitor project, biochemical, NIH Clinical Collection (AID 743272; call rule not given here;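 also: HCV NS3 helicase with a Cy5 labelled single stranded DNA probe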); settings: fluorescence interference counterscreen, stronger effect = lower value
# [6] = modulation of C. elegans fzo-1 (AID 1259413; call rule not given here;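 also: fzo-1 mutant C. elegans worms in liquid wells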); settings: C. elegans fzo-1 modulator screen, mean read-out; stronger effect = higher value
# [7] = differential killing of epithelial or mesenchymal cells, primary screen, imaging, PC-3E GFP, TEM4-18 mCherry, co-culture (AID 1345086;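 active = compounds killing one labelled cell type while sparing the other, by normalised counts and ratio limits, not self-fluorescent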;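 as to all read-outs here: cells exposed to compound for 72 h before imaging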;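 as to red/green cell ratio (normalised): normalised mesenchymal count divided by normalised epithelial count so high means epithelial killing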); settings: imaging cell counts, at 1 µM; for red/green cell ratio (normalised): actives lie on both sides, counts scaled to control wells, 1 = unselective
# [8] = biological target: NAD(+) hydrolase SARM1 (Homo sapiens) (UniProt Q6SZW1); assay: SARM1 TIR NADase inhibitors, cell lysate, NAD-Glo luminescence (AID 1508614;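 active = compound whose remaining NAD level is above about 45 nM, limit read from the data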;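 also: higher remaining NAD means stronger inhibition of SARM1 NADase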); settings: SAM-TIR HEK293T lysate NADase, at 1 µM, stronger effect = higher value
# [9] = biological target: Mitogen-activated protein kinase 7 (Homo sapiens) (UniProt Q13164); assay: ERK5 transactivation activators in reporter cells, primary screen, cell-based, HTS (AID 1508626;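 active = luciferase signal above three times the same-plate solvent-only control wells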;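 also: luciferase driven by Gal4-ERK5 fusion binding five Gal4 sites before minimal TATA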); settings: HeLa Gal4-ERK5 transactivation, 18 h, at 5 µM, stronger effect = higher value
# F380Y = assay: modulators of BK channel variants, profiling panel, selectivity assay, cell-based, U2OS BacMam, thallium flux, beta subunits (AID 1259406;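 active = thallium flux through the channel raised or lowered by more than 3 SD from vehicle-only wells, actives on both sides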;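 also: initial slope of Thallos dye fluorescence rise after thallium is added; log ratio against the mean of 0.3% DMSO vehicle wells on the same plate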); settings: at 30 µM
# F380Y/beta2Delta = assay: as above; settings: at 30 µM
# [10] = biological target: Calcium-activated potassium channel subunit alpha-1 (Homo sapiens) + Leucine-rich repeat-containing protein 26 (Homo sapiens) (UniProt Q12791+Q2I0M4); assay: as above; settings: F380Y/Slo1WT/gamma1, at 30 µM
# R275C = assay: as above; settings: at 30 µM
# R275C/beta1 = assay: as above; settings: at 30 µM
# R275C/beta2Delta = assay: as above; settings: at 30 µM
# [11] = survival rescue of mitochondrial mutant cells in low glucose, primary screen, MELAS cybrids, Rieske KO mouse fibroblasts, CellTiter-Glo (AID 1508586;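 active = mean z-score across replicates of 1.96 or higher in either the MELAS or the Rieske mutant cell line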;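 also: z relative to plate mean and SD of compound and empty wells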)
# [12] = ovarian cancer cell viability with rucaparib, profiling panel, oncology-focused library, rucaparib conditional (AID 1508598); settings: patient-derived ovarian cancer cells, CellTiter-Glo viability, 144 h, stronger effect = lower value
# [13] = viability rescue of complex I mutant cybrids, primary screen, cell-based, galactose medium, ATP luminescence (AID 1645843;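 active = z-score of at least 1.8 in each of two replicates, scored against plate mean and spread of sample wells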;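 also: positive z means more ATP and so rescue of galactose-driven cybrid death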); settings: complex I mutant cybrid cells, 72 h, stronger effect = higher value
# [14] = liver-stage malaria parasite growth inhibition, primary screen, cell-based, HepG2, luciferase luminescence, HepG2 viability (AID 624349; in the data active = parasite load remaining mostly below about 12%, no sharp cut-off; inactive = mostly above about 10%;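 also: 100% = mean of DMSO negative control wells on the same plate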); settings: P. berghei liver stage in HepG2, luciferase luminescence, concentration not given here; parasite load remaining: stronger effect = lower value; viability: measured here: HepG2 viability without parasites
# [15] = sensitizers of A549 cells to miR-34 induction, primary screen, imaging, A549 dox-inducible miR-34, nuclei and caspase counts (AID 1347080;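 active = compounds whose cell count with miR-34 switched on is under 0.7 times the count with it off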); settings: A549 miR-34 inducible, Hoechst nuclei count, 48 h
# [16] = measured here: epithelial PC-3E GFP cell survival
# [17] = measured here: mesenchymal TEM4-18 mCherry cell survival
# [18] = MELAS cybrid survival, CellTiter-Glo 48 h, stronger effect = higher value
# [19] = Rieske KO mouse fibroblast survival, CellTiter-Glo 72 h
# [20] = stronger effect = lower value, cell number ratio, induced over uninduced
# [21] = measured here: relative caspase fold change +Dox/-Dox
# [22] = measured here: total cells with miR-34 induction, stronger effect = lower value
# [23] = measured here: total cells without miR-34 induction
# Sequence of Calcium-activated potassium channel subunit alpha-1 (Homo sapiens) + Leucine-rich repeat-containing protein 26 (Homo sapiens) (Q2I0M4 whole entry, looked up, one chain of several): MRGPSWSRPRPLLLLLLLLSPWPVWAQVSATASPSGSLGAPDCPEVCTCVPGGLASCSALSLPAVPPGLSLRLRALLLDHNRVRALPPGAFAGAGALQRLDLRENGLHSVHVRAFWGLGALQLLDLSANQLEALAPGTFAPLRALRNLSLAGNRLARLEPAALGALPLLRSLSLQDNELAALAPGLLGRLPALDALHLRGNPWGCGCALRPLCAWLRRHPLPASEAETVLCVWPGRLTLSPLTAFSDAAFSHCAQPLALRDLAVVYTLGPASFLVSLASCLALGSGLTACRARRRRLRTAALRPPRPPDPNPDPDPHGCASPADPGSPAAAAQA
# Sequence of NAD(+) hydrolase SARM1 (Homo sapiens) (Q6SZW1 whole entry, looked up, the tested form may be a part): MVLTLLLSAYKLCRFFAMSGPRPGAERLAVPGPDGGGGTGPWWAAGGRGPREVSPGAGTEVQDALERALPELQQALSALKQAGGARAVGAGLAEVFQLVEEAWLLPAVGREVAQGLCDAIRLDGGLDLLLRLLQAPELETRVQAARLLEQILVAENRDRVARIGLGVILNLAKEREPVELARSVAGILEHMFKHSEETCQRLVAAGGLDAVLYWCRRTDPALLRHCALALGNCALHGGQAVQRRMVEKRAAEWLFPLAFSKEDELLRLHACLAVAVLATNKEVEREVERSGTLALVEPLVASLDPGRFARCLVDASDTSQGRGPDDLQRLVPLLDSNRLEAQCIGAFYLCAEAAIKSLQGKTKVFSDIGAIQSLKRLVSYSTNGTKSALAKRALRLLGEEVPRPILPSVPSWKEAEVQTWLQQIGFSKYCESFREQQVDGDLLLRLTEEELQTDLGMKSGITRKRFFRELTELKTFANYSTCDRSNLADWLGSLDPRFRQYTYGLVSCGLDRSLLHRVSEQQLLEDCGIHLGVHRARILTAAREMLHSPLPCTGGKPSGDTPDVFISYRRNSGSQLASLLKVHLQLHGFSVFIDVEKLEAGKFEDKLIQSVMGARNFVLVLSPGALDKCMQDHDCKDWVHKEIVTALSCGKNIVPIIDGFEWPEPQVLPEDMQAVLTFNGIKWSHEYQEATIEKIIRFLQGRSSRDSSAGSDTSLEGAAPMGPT
# Sequence of Mitogen-activated protein kinase 7 (Homo sapiens) (Q13164 whole entry, looked up, the tested form may be a part): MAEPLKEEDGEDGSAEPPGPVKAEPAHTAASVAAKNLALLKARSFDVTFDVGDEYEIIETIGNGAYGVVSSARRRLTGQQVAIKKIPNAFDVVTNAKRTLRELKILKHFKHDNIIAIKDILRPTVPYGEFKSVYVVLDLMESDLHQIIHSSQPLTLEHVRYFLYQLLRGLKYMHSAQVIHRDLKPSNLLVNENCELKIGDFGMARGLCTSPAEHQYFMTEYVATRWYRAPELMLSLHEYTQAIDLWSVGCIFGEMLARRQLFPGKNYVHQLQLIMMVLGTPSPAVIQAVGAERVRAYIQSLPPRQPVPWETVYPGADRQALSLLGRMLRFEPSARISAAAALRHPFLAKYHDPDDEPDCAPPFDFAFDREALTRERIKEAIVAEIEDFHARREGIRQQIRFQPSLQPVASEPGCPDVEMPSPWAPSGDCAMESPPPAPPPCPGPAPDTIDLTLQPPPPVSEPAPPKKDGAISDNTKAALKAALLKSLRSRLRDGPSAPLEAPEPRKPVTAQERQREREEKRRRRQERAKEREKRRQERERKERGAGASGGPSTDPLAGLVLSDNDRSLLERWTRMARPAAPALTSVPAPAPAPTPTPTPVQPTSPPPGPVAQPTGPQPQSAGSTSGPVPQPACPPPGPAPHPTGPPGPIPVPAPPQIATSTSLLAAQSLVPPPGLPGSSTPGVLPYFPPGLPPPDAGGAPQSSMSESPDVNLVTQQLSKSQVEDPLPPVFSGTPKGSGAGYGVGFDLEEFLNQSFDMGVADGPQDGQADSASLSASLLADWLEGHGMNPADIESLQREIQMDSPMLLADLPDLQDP
# Sequence of 6-phosphogluconate dehydrogenase, decarboxylating (Homo sapiens) (P52209 whole entry, looked up): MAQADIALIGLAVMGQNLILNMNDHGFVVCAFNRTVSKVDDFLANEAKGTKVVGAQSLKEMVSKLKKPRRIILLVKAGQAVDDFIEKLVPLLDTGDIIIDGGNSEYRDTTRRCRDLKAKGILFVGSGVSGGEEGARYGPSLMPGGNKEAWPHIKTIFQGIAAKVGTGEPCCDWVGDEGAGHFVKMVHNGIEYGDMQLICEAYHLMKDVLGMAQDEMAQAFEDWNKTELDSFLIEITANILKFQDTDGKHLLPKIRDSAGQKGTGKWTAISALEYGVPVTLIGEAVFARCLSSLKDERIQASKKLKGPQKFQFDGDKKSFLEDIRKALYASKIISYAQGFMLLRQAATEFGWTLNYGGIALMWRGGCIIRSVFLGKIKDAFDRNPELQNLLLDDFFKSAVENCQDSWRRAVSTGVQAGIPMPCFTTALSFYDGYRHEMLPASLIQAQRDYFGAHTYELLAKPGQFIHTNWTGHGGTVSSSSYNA
smiles,measurement,setting,value
COc1ccc(-c2coc3c(OC)c(OC)cc(OC)c3c2=O)cc1,inhibition,[1],4.09% (inactive)
Nc1ncnc2c1ncn2C1CC(O)C(CO)O1 (configuration not stated),inhibition,[1],2.59% (inactive)
CC(C)NCC(O)COc1cccc2ccccc12 (configuration not stated),fluorescence ratio,[2],1.01 (inactive)
same,inhibition,[3],-8.64% (inactive)
same,inhibition,[4],2.57% (inactive)
same,fluorescence ratio,[5],0.93 (inactive)
same,inhibition,[1],13.6% (inactive)
same,mean signal,[6],249 (inactive)
same,red/green cell ratio (normalised),[7],1.4 (inactive)
same,normalised cell number,[7]; [16],0.94
same,normalised cell number,[7]; [17],1.31
same,remaining NAD,[8],10 nM (inactive)
same,luciferase signal,[9],48 AU (inactive)
same,log fold change Tl+ flux,F380Y,0.0569 (inactive)
same,log fold change Tl+ flux,F380Y/beta2Delta,0.058 (inactive)
same,log fold change Tl+ flux,[10],-0.019 (inactive)
same,log fold change Tl+ flux,R275C,-0.0109 (inactive)
same,log fold change Tl+ flux,R275C/beta1,0.0491 (inactive)
same,log fold change Tl+ flux,R275C/beta2Delta,0.188 (active)
CN(C)c1nc(N(C)C)nc(N(C)C)n1,fluorescence ratio,[2],1.08 (inactive)
same,inhibition,[3],-2.27% (inactive)
same,inhibition,[4],1.81% (inactive)
same,fluorescence ratio,[5],0.99 (inactive)
same,inhibition,[1],11.2% (inactive)
same,mean signal,[6],270 (inactive)
same,red/green cell ratio (normalised),[7],1.11 (inactive)
same,normalised cell number,[7]; [16],0.98
same,normalised cell number,[7]; [17],1.08
same,z-score,[11]; [18],-0.405 (inactive) and 0.759 (inactive) and 0.19 (inactive)
same,z-score,[11]; [19],0.906 and 0.36 and 0.155
same,viability,"[12]; at 0.000305 µM, OCI-C5x cells, with rucaparib 10 µM, 100% = cells with rucaparib alone",108% (inactive)
same,viability,"[12]; at 0.000305 µM, OCI-C5x cells, without rucaparib",98.3% (active)
same,viability,"[12]; at 0.000305 µM, OCI-P5x cells, with rucaparib 20 µM, 100% = cells with rucaparib alone",95.7% (active)
same,viability,"[12]; at 0.000305 µM, OCI-P5x cells, without rucaparib",87% (active)
same,viability,"[12]; at 0.00122 µM, OCI-C5x cells, with rucaparib 10 µM, 100% = cells with rucaparib alone",112% (inactive)
same,viability,"[12]; at 0.00122 µM, OCI-C5x cells, without rucaparib",100% (inactive)
same,viability,"[12]; at 0.00122 µM, OCI-P5x cells, with rucaparib 20 µM, 100% = cells with rucaparib alone",95.8% (active)
same,viability,"[12]; at 0.00122 µM, OCI-P5x cells, without rucaparib",89% (active)
same,viability,"[12]; at 0.00488 µM, OCI-C5x cells, with rucaparib 10 µM, 100% = cells with rucaparib alone",120% (inactive)
same,viability,"[12]; at 0.00488 µM, OCI-C5x cells, without rucaparib",101% (inactive)
same,viability,"[12]; at 0.00488 µM, OCI-P5x cells, with rucaparib 20 µM, 100% = cells with rucaparib alone",101% (inactive)
same,viability,"[12]; at 0.00488 µM, OCI-P5x cells, without rucaparib",92.4% (active)
same,viability,"[12]; at 0.0195 µM, OCI-C5x cells, with rucaparib 10 µM, 100% = cells with rucaparib alone",113% (inactive)
same,viability,"[12]; at 0.0195 µM, OCI-C5x cells, without rucaparib",100% (inactive)
same,viability,"[12]; at 0.0195 µM, OCI-P5x cells, with rucaparib 20 µM, 100% = cells with rucaparib alone",102% (inactive)
same,viability,"[12]; at 0.0195 µM, OCI-P5x cells, without rucaparib",96.6% (active)
same,viability,"[12]; at 0.0781 µM, OCI-C5x cells, with rucaparib 10 µM, 100% = cells with rucaparib alone",110% (inactive)
same,viability,"[12]; at 0.0781 µM, OCI-C5x cells, without rucaparib",101% (inactive)
same,viability,"[12]; at 0.0781 µM, OCI-P5x cells, with rucaparib 20 µM, 100% = cells with rucaparib alone",103% (inactive)
same,viability,"[12]; at 0.0781 µM, OCI-P5x cells, without rucaparib",106% (inactive)
same,viability,"[12]; at 0.313 µM, OCI-C5x cells, with rucaparib 10 µM, 100% = cells with rucaparib alone",107% (inactive)
same,viability,"[12]; at 0.313 µM, OCI-C5x cells, without rucaparib",108% (inactive)
same,viability,"[12]; at 0.313 µM, OCI-P5x cells, with rucaparib 20 µM, 100% = cells with rucaparib alone",108% (inactive)
same,viability,"[12]; at 0.313 µM, OCI-P5x cells, without rucaparib",99.9% (active)
same,viability,"[12]; at 1.25 µM, OCI-C5x cells, with rucaparib 10 µM, 100% = cells with rucaparib alone",96.8% (active)
same,viability,"[12]; at 1.25 µM, OCI-C5x cells, without rucaparib",67.8% (active)
same,viability,"[12]; at 1.25 µM, OCI-P5x cells, with rucaparib 20 µM, 100% = cells with rucaparib alone",78.5% (active)
same,viability,"[12]; at 1.25 µM, OCI-P5x cells, without rucaparib",28.8% (active)
same,viability,"[12]; at 5 µM, OCI-C5x cells, with rucaparib 10 µM, 100% = cells with rucaparib alone",109% (inactive)
same,viability,"[12]; at 5 µM, OCI-C5x cells, without rucaparib",97.9% (active)
same,viability,"[12]; at 5 µM, OCI-P5x cells, with rucaparib 20 µM, 100% = cells with rucaparib alone",107% (inactive)
same,viability,"[12]; at 5 µM, OCI-P5x cells, without rucaparib",98.6% (active)
same,remaining NAD,[8],10 nM (inactive)
same,luciferase signal,[9],40 AU (inactive)
same,z-score,[13],0.975 (inactive) and 0.76 (inactive) and 0.825 (inactive)
same,log fold change Tl+ flux,F380Y,0.0102 (inactive)
same,log fold change Tl+ flux,F380Y/beta2Delta,0.00703 (inactive)
same,log fold change Tl+ flux,[10],0.0168 (inactive)
same,log fold change Tl+ flux,R275C,-0.00384 (inactive)
same,log fold change Tl+ flux,R275C/beta1,-0.054 (inactive)
same,log fold change Tl+ flux,R275C/beta2Delta,-0.0096 (inactive)
CC[C@@H](CC[C@@H](C)[C@H]1CC[C@H]2[C@@H]3CC[C@H]4C[C@@H](O)CC[C@]4(C)[C@H]3CC[C@]12C)C(C)C,inhibition,[1],-13.2% (inactive)
Cc1occc(=O)c1O,parasite load remaining,[14],65.4% (inactive)
same,viability,[14],68.2%
same,fluorescence ratio,[2],1 (inactive)
same,inhibition,[3],-7.21% (inactive)
same,inhibition,[4],-2.76% (inactive)
same,fluorescence ratio,[5],0.97 (inactive)
same,inhibition,[1],8.86% (inactive)
same,mean signal,[6],263 (inactive)
same,red/green cell ratio (normalised),[7],0.9 (inactive)
same,normalised cell number,[7]; [16],1.16
same,normalised cell number,[7]; [17],1.05
same,fold change,[15]; [20],1.32 (inactive)
same,fold change,[15]; [21],0.534
same,cell count,[15]; [22],9050
same,cell count,[15]; [23],6830
same,luciferase signal,[9],52 AU (inactive)
same,z-score,[13],0.51 (inactive)
same,log fold change Tl+ flux,F380Y,0.00693 (inactive)
same,log fold change Tl+ flux,F380Y/beta2Delta,0.00122 (inactive)
same,log fold change Tl+ flux,[10],0.0152 (inactive)
same,log fold change Tl+ flux,R275C,-0.0195 (inactive)
same,log fold change Tl+ flux,R275C/beta1,-0.0131 (inactive)
same,log fold change Tl+ flux,R275C/beta2Delta,0.041 (inactive)
O=c1ccc2ccc(O)c(O)c2o1,inhibition,[1],2.02% (inactive)
same,fold change,[15]; [20],0.898 (inactive) and 0.94 (inactive)
same,fold change,[15]; [21],1.4 and 0.597
same,cell count,[15]; [22],7930 and 10100
same,cell count,[15]; [23],8840 and 10800
same,z-score,[11]; [18],-0.407 (inactive)
same,z-score,[11]; [19],0.783
same,luciferase signal,[9],64 AU (inactive)
same,z-score,[13],-0.93 (inactive)
C=C1CCC(=O)C(C)CCC2C1CC2(C)C (configuration not stated),inhibition,[1],14.7% (inactive)
O=C1C=CC2=C3c4cc(O)c(O)cc4CC3(O)COC2=C1 (configuration not stated),inhibition,[1],4.16% (inactive)
Cc1ccc(C(C)C)c(O)c1C(=O)O,inhibition,[1],7.11% (inactive)
C[C@H](CCC(=O)O)[C@H]1CC[C@H]2[C@@H]3C[C@H](O)[C@@H]4C[C@H](O)CC[C@]4(C)[C@H]3CC[C@]12C,inhibition,[1],2.54% (inactive)
CC(C)NCC(O)COc1ccc(CC(N)=O)cc1 (configuration not stated),fluorescence ratio,[2],1.03 (inactive)
same,inhibition,[3],-0.45% (inactive)
same,inhibition,[4],0.29% (inactive)
same,fluorescence ratio,[5],0.98 (inactive)
same,inhibition,[1],-17.1% (inactive)
same,mean signal,[6],244 (inactive)
same,red/green cell ratio (normalised),[7],0.99 (inactive)
same,normalised cell number,[7]; [16],1.11
same,normalised cell number,[7]; [17],1.09
same,z-score,[11]; [18],-0.4 (inactive)
same,z-score,[11]; [19],-0.19
same,remaining NAD,[8],10 nM (inactive)
same,luciferase signal,[9],52 AU (inactive)
same,log fold change Tl+ flux,F380Y,-0.0247 (inactive)
same,log fold change Tl+ flux,F380Y/beta2Delta,0.00577 (inactive)
same,log fold change Tl+ flux,[10],-0.00874 (inactive)
same,log fold change Tl+ flux,R275C,-0.00467 (inactive)
same,log fold change Tl+ flux,R275C/beta1,0.0259 (inactive)
same,log fold change Tl+ flux,R275C/beta2Delta,-0.0455 (inactive)
